Most compounds without a hit are left out; they make up all but 11% or so of the library.
HTT aggregate = inhibitors of mutant huntingtin aggregate formation in PC12 cells; PC12 HttQ103-GFP aggregates, Acumen cytometry, 40 h; Potency, µM (titrated, usually from 46.1 µM), most hits filed as inhibitors; 220,000 compounds, 1.1% hits; AID 1688; further: nearly all actives have a fitted effect of over 60% in size
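Multiplexed with ATP-based cell death, this channel scores GFP aggregates in PC12 cells expressing inducible HTTex1-Q103-GFP. Induction used 100 nM tebufenozide; compounds were tested in concentration series.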
HTT cytoprotect = cytoprotection in Huntington HTT-Q103 PC12 cell model. AID 1471. 230,000 compounds, 0.14% hits. PC12 HTT-Q103 induced, cytoprotection, ATP luminescence, 40 h. Potency, µM (highest dose often 56.4 µM), usual class: activators; further: nearly all actives have a fitted effect of over 45% in size
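Cells were plated at 1500 per well in phenol red-free DMEM with 5% equine and 5% calf serum. Tebufenozide (100 nM final) and compounds were added, then ATPlite reagent, and luminescence was read.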
ALDH1A1 block = blocks purified human ALDH1A1 activity; P00352; Purified ALDH1A1, NADH fluorescence, propionaldehyde substrate; Potency, µM (series often up to 75.3 µM), hits mostly inhibitors; 220,000 compounds, 7.3% hits; AID 1030; active means well fitted inhibition curve with a large enough effect, not every such curve was filed as active; inconclusive means small, poorly fitted or top-dose-only effect, or another doubt; inactive means no such curve, though single readings can be large or run the other way
HPGD inh = blocks human HPGD enzyme activity. purified HPGD, NADH fluorescence kinetic, PGE2 substrate. Potency, µM, most hits filed as inhibitors. 150,000 compounds, 4.3% hits. AID 894; active means well fitted inhibition curve with a large enough effect, not every such curve was filed as active; inconclusive means small, poorly fitted or top-dose-only effect, or another doubt; inactive means no such curve, though single readings can be large or run the other way
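20 nM HPGD preincubated 15 min at room temperature with compound in 50 mM Tris-HCl pH 8, 0.01% Tween 20. Started with 1 mM NAD+ and 30 uM prostaglandin E2; NADH fluorescence (360/450 nm) read 5 times over 30-s intervals, last minus first.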
CBFb RUNX1 block = CBF-beta/RUNX1 interaction disruption | AlphaScreen CBFb-His/RUNX1-biotin binding, biochemical | Potency, µM (top dose mostly 59.8 µM), hits mostly inhibitors | AID 1477 | 230,000 tested, under 10 active
Target sequence (Q01196 whole entry, looked up): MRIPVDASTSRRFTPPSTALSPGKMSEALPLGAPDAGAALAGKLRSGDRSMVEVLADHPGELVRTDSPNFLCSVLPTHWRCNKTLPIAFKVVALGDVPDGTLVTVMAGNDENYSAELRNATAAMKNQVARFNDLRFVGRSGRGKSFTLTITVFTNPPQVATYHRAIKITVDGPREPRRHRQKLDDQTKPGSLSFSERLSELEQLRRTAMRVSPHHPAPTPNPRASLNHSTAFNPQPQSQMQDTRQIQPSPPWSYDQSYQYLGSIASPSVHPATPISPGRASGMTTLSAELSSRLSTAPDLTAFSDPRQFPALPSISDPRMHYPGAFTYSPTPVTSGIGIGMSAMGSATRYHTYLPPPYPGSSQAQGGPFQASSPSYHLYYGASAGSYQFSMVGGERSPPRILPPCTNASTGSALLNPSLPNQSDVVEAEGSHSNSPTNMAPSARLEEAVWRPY
Target sequence (Q13951 whole entry, looked up): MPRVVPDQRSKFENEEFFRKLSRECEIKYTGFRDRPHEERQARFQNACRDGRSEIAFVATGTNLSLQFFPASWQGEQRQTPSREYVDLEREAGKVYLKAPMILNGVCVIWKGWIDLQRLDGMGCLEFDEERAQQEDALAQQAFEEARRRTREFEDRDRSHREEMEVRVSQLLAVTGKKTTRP
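Interaction loss through any mechanism counts as activity. Pre-formed complex of His-CBF-beta and biotin-RUNX1 (30 nM apiece) is incubated with compound 15 min, then with 50 ng nickel and 50 ng streptavidin beads for 90 min before AlphaScreen detection.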
PNC inhibitor = perinucleolar compartment assembly inhibition; PC3M PTB-GFP, PNC prevalence imaging, 16 h; active compounds read low; activity change (PNC), negative = inhibition, % at 10 µM; 140,000 compounds, 3.1% hits; AID 2417;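 active means readout at or below -70, meaning at least 70% loss of cells showing the perinucleolar compartment, a nuclear body marking cancer cells; inconclusive means readout between -30 and a set limit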
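Read-out is percentage of cells bearing a perinucleolar compartment, from automated 20x imaging of fixed, Hoechst-stained PC3M PTB-GFP cells. Cells were seeded 4 h, then exposed 16 h to compound (23 nl of library stock) in duplicate plates.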
A number is an active result; . = inactive; ? = inconclusive; / = not tested or not shown; [ ] = another dose, or the depositor's remark. Unless noted, the call rests on the fitted dose curve; in most records, active means well fitted curve in the direction sought with a large enough effect; inconclusive means small, poorly fitted or top-dose-only effect, or another doubt; inactive means no such curve, though single readings can be large; an effect the other way counts as inactive or inconclusive.

SMILES | HTT aggregate | HTT cytoprotect | ALDH1A1 block | HPGD inh | CBFb RUNX1 block | PNC inhibitor
ClC(Cl)C(Cl)Cl | / | . | . | . | . | /
Cc1cc(S(=O)(=O)NCC(C)C)ccc1OCC(=O)N1CCN(Cc2ccccc2)CC1 | . | . | 18µM | . | . | .
CC[C@@H](CO)NC(=O)[C@@H]1C=C2c3cccc4[nH]cc(c34)C[C@H]2N(C)C1 | . | . | 3.5µM | / | ? | /
CC(=Nc1c(C)n(C)n(-c2ccccc2)c1=O)c1c(O)n(Cc2ccccc2)c(=O)[nH]c1=O | . | . | . | 20µM | . | .
O=[N+]([O-])CCO | / | . | 18µM | . | . | /
COC(=O)c1c(N)n(Cc2ccc(OC)cc2)c2nc3ccccc3nc12 | . | . | ? | ? | . | -82
O=C(Cc1ccccc1)NC(Oc1ccccc1Cl)C(Cl)(Cl)Cl (configuration not stated) | . | .[10 µM] | ? | ? | . | .
COC(=O)/C=C/C(=O)N[C@@H]1CC[C@@]2(O)[C@H]3Cc4ccc(O)c5c4[C@@]2(CCN3CC2CC2)[C@H]1O5 | / | . | . | / | . | /
COc1ccccc1CN1CCCC2(CCN(C(=O)Oc3ccccc3)CC2)C1 | / | ? | . | . | / | /
C=C(Cl)CCl | / | ? | 20µM | . | . | /
CCCCCn1c(Sc2ccccc2)nc2c1c(=O)[nH]c(=O)n2C | . | .[10 µM] | ? | . | . | .
CCOC(=O)C1OC1(C)c1ccccc1 (configuration not stated) | / | . | . | . | . | /
C/C(=N\Nc1ccccc1)c1c(O)n(-c2ccccc2)c(=O)[nH]c1=O | .[9.22 µM] | .[10 µM] | ? | / | . | /
CC(=O)Nc1ccccc1C(=O)OCc1ccc(C(=O)c2ccccc2)cc1 | ? | . | ? | 25µM | . | .
C=C1C(=O)O[C@@H]2C[C@@H](C)[C@@H]3C=CC(=O)[C@@]3(C)[C@@H](OC(=O)CC(=O)O[C@H]3[C@@H]4C(=C)C(=O)O[C@@H]4C[C@@H](C)[C@@H]4C=CC(=O)[C@]43C)[C@H]12 | 0.63µM | .[10 µM] | / | / | . | /
CCOc1ccc2cc(C#N)c(=O)oc2c1 | / | / | / | / | . | /
CC[C@@H](CO)NC(=O)[C@H]1C=C2c3cccc4[nH]cc(c34)C[C@H]2N(C)C1 | / | . | ? | ? | . | /
C=C1C(=O)O[C@H]2C[C@@H](C)[C@@H]3C=CC(=O)[C@@]3(C)C[C@H]12 | ? | .[10 µM] | / | / | . | /
O=c1[nH]c(=O)n(-c2ccc(Cl)cc2)c(O)c1C=Nc1ccc(S(=O)(=O)Nc2nccs2)cc1 | . | .[10 µM] | ? | 22µM | . | ?
CC1CCN(C(=O)CCl)CC1 | . | .[10 µM] | 0.35µM | . | . | .
CC(C)CN(CC(C)C)c1ccc(C=C2C(=O)NC(=S)NC2=O)cc1[N+](=O)[O-] | . | . | 11µM | 8.9µM | . | .
COCCn1c(SCc2ccccc2Cl)nc2c1c(=O)[nH]c(=O)n2C | . | . | 14µM | ? | . | .
CCC(CO)NC(=O)C1C=C2c3cccc4[nH]cc(c34)CC2N(C)C1 (configuration not stated) | .[9.22 µM] | . | ? | ? | ? | /
C[N+]1(C)C2CCC1CC(OC(=O)c1ccco1)C2 (configuration not stated) | .[9.22 µM] | .[10 µM] | / | / | . | /
C[n+]1c(-c2ccccc2)cc(CCCCc2cc(-c3ccccc3)[n+](C)c(-c3ccccc3)c2)cc1-c1ccccc1 | 22µM | .[10 µM] | ? | / | . | /
SMILES | HTT aggregate | HTT cytoprotect | ALDH1A1 block | HPGD inh | CBFb RUNX1 block | PNC inhibitor
CCN(CC)S(=O)(=O)c1ccc(N=Cc2c(O)n(-c3ccccc3)c(=O)[nH]c2=O)cc1 | . | . | 22µM | . | . | ?
C[C@H]1CC[C@@H]2[C@@H](C)C(=O)O[C@H]3O[C@@]4(C)CC[C@@H]1[C@]32OO4 | / | . | / | / | / | /
CC[C@@H](CO)NC(=O)[C@@H]1C=C2c3cccc4c3c(cn4C)C[C@H]2N(C)C1 | . | . | 3.2µM | ? | ? | ?
CC1(C)N=C(N)N=C(N)N1c1cccc(C(=O)Nc2ccc(S(=O)(=O)F)cc2)c1 | / | .[10 µM] | .[13.5 µM] | . | / | /
CCn1c(O)c(C(c2ccccn2)c2c(O)n(CC)c(=S)[nH]c2=O)c(=O)[nH]c1=S | . | . | 25µM | . | ? | .
CCCCCCN=C(C)c1c(O)n(Cc2ccccc2)c(=O)[nH]c1=O | . | . | . | . | . | -111
O=C1c2ccccc2C(Nc2ccc(S(=O)(=O)N3CCCCCC3)cc2)N1c1ccccn1 (configuration not stated) | . | . | 0.79µM | . | . | -93
CCN(CC)c1ccc(C=C2C(=O)NC(=S)NC2=O)cc1 | .[9.22 µM] | .[10 µM] | 0.11µM | / | . | /
CC12CCC3C4CCC(=O)C(O)=C4CCC3C1CCC2OC(=O)CCC1CCCC1 (configuration not stated) | . | . | / | / | / | /
Nc1ccccc1-[n+]1c(-c2ccccc2)cc(-c2ccccc2)cc1-c1ccccc1 | .[9.22 µM] | .[10 µM] | . | / | . | /
c1cc(CN2CCCC3(CCNCC3)C2)ccn1 | / | . | ? | . | / | /
O=[As](O)(O)c1ccc(Cc2ccc([As](=O)(O)O)cc2)cc1 | / | .[10 µM] | 2.2µM | 3.5µM | / | /
C=C(C)[C@H]1[C@H]2OC(=O)[C@@H]1[C@]1(O)C[C@H]3O[C@]34C(=O)O[C@H]2[C@]14C | / | . | / | / | / | /
C=C1C(=O)O[C@H]2[C@H]1[C@H](OC(=O)CC(=O)O[C@@H]1C[C@@H](C)[C@@H]3C=CC(=O)[C@@]3(C)[C@H]3OC(=O)C(=C)[C@H]13)C[C@@H](C)[C@H]1C=CC(=O)[C@]12C | .[9.22 µM] | 4.5µM | / | / | . | /
CCOC(=O)N(C)C(=O)CSP(=S)(OCC)OCC | / | / | / | / | . | /
C1C[C@@H]2CN(CCCN3CCOCC3)[C@@H](C1)O2 | / | .[10 µM] | .[13.5 µM] | . | / | /
Cc1cc(S(=O)(=O)NC(C)C)ccc1OCC(=O)N1CCN(Cc2ccc3c(c2)OCO3)CC1 | . | . | . | . | . | .
CCN1C(=O)/C(=C\c2ccc([N+](=O)[O-])s2)C(=O)NC1=S | . | . | . | / | ? | /
CN1CCC(C)(O)C2CCCCC21 (configuration not stated) | . | . | 10µM | / | . | /
CCC[N+](=O)[O-] | / | . | . | . | . | /
O=C1C=CC[C@@H]2[C@H]3CCCN4CCC[C@@H](CN12)[C@@H]34 | / | . | . | . | . | /
CSc1ccc(CNC2CN3CCC2CC3)cc1 (configuration not stated) | . | .[0.074 µM] | . | . | . | -106
CCCCCCCC(=O)NC(Oc1ccccc1[N+](=O)[O-])C(Cl)(Cl)Cl (configuration not stated) | . | .[10 µM] | . | 10µM | . | .
C[N+]1(C)C2CCC1CC(OC(=O)c1c[nH]c3ccccc13)C2 (configuration not stated) | . | . | 22µM | . | . | /
C/C(=N\Nc1ccccc1)c1c(O)n(Cc2ccccc2)c(=O)[nH]c1=O | . | .[1.9 µM] | . | 28µM | . | .
Clc1nc(Cl)nc(Cl)n1 | / | ? | 2.2µM | . | . | /

From PubChem BioAssay
